From PubChem BioAssay AID1565 (Sanford-Burnham Center for Chemical Genomics, 2009) come the findings set out here.

The inhibition is the change of the read-out against control, counted positive when it falls.

The structures appear in SMILES notation. About 3,200 (1.1%) of roughly 290,000 compounds were called active. Rule as the data show it: active = inhibition above about 60%; inactive = the rest. Shown is part of a subset that was picked to be rich in actives.

Phosphoethanolamine/phosphocholine phosphatase (Homo sapiens), sequence (Q8TCT1 whole entry, looked up): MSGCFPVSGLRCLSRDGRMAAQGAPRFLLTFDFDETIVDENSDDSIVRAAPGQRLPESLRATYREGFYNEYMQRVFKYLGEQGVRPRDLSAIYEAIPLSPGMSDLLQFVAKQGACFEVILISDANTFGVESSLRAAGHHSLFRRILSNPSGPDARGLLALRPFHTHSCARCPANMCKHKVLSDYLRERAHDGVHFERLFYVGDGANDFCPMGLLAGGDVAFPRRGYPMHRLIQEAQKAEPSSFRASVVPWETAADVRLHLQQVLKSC

This experiment concerns the target Phosphoethanolamine/phosphocholine phosphatase (Homo sapiens) (UniProt Q8TCT1). Nature of the experiment: PubChem AID 1565. The following applies: recombinant PHOSPHO1, absorbance phosphatase assay; at 13.3 µM; hits give high values.
Take `COc1ccc(NS(=O)(=O)c2ccc(NC(=S)NC(=O)CC(C)C)cc2)cc1`: the inhibition is -49.5% (inactive).
In the case of `Cc1ccc(S(=O)Cc2ccc(C(=O)N3CCN(C4CCCCC4)CC3)o2)cc1` (configuration not stated), the inhibition is 26.1% (inactive).
Regarding `CCOC(=O)c1ccc(NC2Nc3cc(C)nn3S2)cc1` (configuration not stated), the inhibition is 62.2% (active).
Then `C/C(=N\N(C)C)c1ccc(OCCOc2ccc([N+](=O)[O-])cc2)cc1`, with 23.7% (inactive); and `CCOc1ccccc1Nc1nnc(SCc2ccc(C(=O)OC)o2)s1`, with 48.3% (inactive); and `CC1CCCCC1NC(=O)CSc1nnc(N)s1` (configuration not stated), with -3.4% (inactive).
Then `Cc1c(Cc2ccccc2)c(=O)oc2cc(OCC(N)=O)ccc12`, with 61.5% (active); and `Cn1ccnc1SCC(=O)Nc1ccc2c(c1)OCCO2`, with 19.8% (inactive); and `CCCc1ccc(OCCNC(=O)c2ccco2)cc1`, with 41.8% (inactive).
As for `CCc1nc2cccnc2n1-c1ccc(C(=O)O)cc1`, the figure is 35.1% (inactive).
As for `Cc1ccc(C)c(S(=O)(=O)Nc2cccc(-n3cnnn3)c2)c1`, the inhibition is 34.8% (inactive).
As for `Cn1c(CNC(=O)c2ccccc2F)nnc1SCc1ccc(F)cc1`, the figure is 15.9% (inactive); as for `CCN(CC)c1ccc(NC(=O)c2ccc(Cl)nc2)cc1`, 74.3% (active); as for `COc1ccc(N(C)C(=O)C2CCN(S(=O)(=O)c3cccc4nsnc34)CC2)cc1`, 6.8% (inactive).
As for `O=C(N/N=C/c1ccccn1)c1cccc(NC(=O)c2ccc(Cl)cc2)c1`, the figure is 41.5% (inactive); as for `Cc1nn(CCCC(=O)NCc2ccccc2Cl)c(=O)c2nccn12`, 35.7% (inactive); as for `Cc1ccc(OCc2n[nH]c(=S)n2-c2ccc(C)cc2)cc1`, -0.8% (inactive).
Then `COc1ccc(C(=O)NC2CC2)cc1OC1CCN(Cc2ccc(SC)cc2)CC1`, with 27.3% (inactive); and `C=CCn1c(SCc2c(C(=O)OC)sc(N)c2C(=O)OC)nnc1-c1ccc(Cl)cc1`, with 60.1% (active); and `O=C(NNC(=S)NC(=O)c1cn(-c2ccccc2)nc1-c1ccccc1)c1ccncc1`, with 80.9% (active).
For `O=C(NCc1cccnc1)C12CC3CC(CC(C3)C1)C2`, the inhibition was 32.6% (inactive).
For the compound `N#CC(C#N)=CN=c1ccn(Cc2ccc(Cl)cc2Cl)cc1`, the inhibition was 34% (inactive).
As for `CCc1ccc(NC(=O)CCNS(=O)(=O)c2cccs2)cc1`, the figure is 35.1% (inactive).
As for `COc1cc(NC(=O)C2CC(c3ccccc3O)=NO2)c(OC)cc1Cl` (configuration not stated), the figure is 24.3% (inactive); as for `O=C(Nc1cccc(Cl)c1Cl)c1ccccc1NC(=O)C1CC=CCC1C(=O)O` (configuration not stated), 12.3% (inactive).
Then `COc1ccccc1C(=O)Nc1ccnn1C1CCN(Cc2cnn(C)c2)CC1`, with 38.1% (inactive); and `Cc1nn(C)cc1C(=O)NNC(=S)Nc1ccc(Cl)cc1`, with 97.7% (active); and `CCc1ccc(/C=N/NC(=O)c2nnn(-c3nonc3N)c2CN2CCc3ccccc32)cc1`, with 23.3% (inactive).
`COc1ccc(CC(=O)N[C@@H](CCSC)c2nc3ccccc3[nH]2)cc1`: the inhibition was 12.4% (inactive).
As for `Fc1cccc(Cc2noc(CN3CCN(c4cnccn4)CC3)n2)c1`, the figure is 62.8% (active); as for `Oc1ccc(Br)cc1/C=N/Nc1ccccn1`, 22.9% (inactive).
As for `Cc1ccc(C(=O)Nc2nnc(C3=COCCO3)o2)cc1C`, the figure is -32.7% (inactive); as for `Cc1cc2nnc(SCC(=O)N3CCN(c4ccccc4)CC3)n2c(N)n1`, 40.7% (inactive); as for `Cc1ccc(NC(=O)C2CCCN2S(=O)(=O)c2cccc3cccnc23)c(C)c1` (configuration not stated), 70.1% (active).
Then `CCOC(=O)C1=C(C)Nc2sc(C(=O)c3ccc(Br)cc3)c(N)c2C1c1ccc(C(=O)OC)cc1` (configuration not stated), with 38.2% (inactive); and `COc1ccc(OC)c(CNC(=O)Cn2nc(C)c3c(C)n(-c4ccc(C)cc4)nc3c2=O)c1`, with 24% (inactive); and `Cc1cccnc1CCNC(=O)C1CCC(=O)N(Cc2cccc(F)c2)C1` (configuration not stated), with 24% (inactive).
For the compound `C=CCn1c(CSc2nc3ccccc3s2)nnc1SCC(=O)NCc1ccco1`, the inhibition was 89.7% (active).
As for `CCc1cccc(C)c1NC(=O)CSc1nnc(-c2ccco2)n1N`, the figure is 22.6% (inactive).
As for `COC(=O)c1ccccc1SC1CC(=O)N(c2cccc(C)c2)C1=O` (configuration not stated), the figure is -11.7% (inactive).
For the compound `Cc1ccc(NC(=O)CSc2sc3c(O)cc(=O)[nH]c3c2C#N)cc1C`, the inhibition is 19.4% (inactive).
On to `O=C(c1ccc(OC2CCN(Cc3ccccn3)CC2)cc1)N1CCCCCC1`, for which the inhibition is 32.8% (inactive).
As for `COc1ccc(OC)c(C(=O)NC(CC(N)=O)c2ccc(N3CCC(N4CCCCC4)CC3)c([N+](=O)[O-])c2)c1` (configuration not stated), the figure is -18.6% (inactive); as for `O=C(COC(=O)c1ccc(F)cc1)NCCCc1ccccc1`, 24.1% (inactive); as for `CC(=O)c1ccc(N2Cc3ccccc3C2)cc1`, 29.1% (inactive).
Consider `O=C(CCc1nnc2ccc(NCc3ccco3)nn12)Nc1cc(F)ccc1F`, for which the inhibition is 19.9% (inactive).
Then `CC(=O)c1cc(C#N)c(SCC(=O)Nc2nccs2)nc1C`, with 28.8% (inactive); and `O=C(c1cc2ccccc2s1)N1CCN(c2ccccn2)CC1`, with 42.8% (inactive); and `O=C(N/N=C/c1ccc(Cl)c(Cl)c1)c1ccc2nc[nH]c2c1`, with 29.8% (inactive).
For `Cc1ccc(C(=O)c2c(NC(=O)c3ccncc3)sc3c2CCCC3)cc1`, the inhibition was 9.7% (inactive).
Regarding `O=C(CSc1nnc(-c2cccnc2)n1Cc1ccco1)c1ccc(Cl)c(Cl)c1`, the inhibition is 71.1% (active).
Then `C=CCN1CN(S(=O)(=O)c2ccc(OC)cc2)c2nc3ccccc3nc21`, with 4.7% (inactive).
Then `O=C(O)c1[nH]c2ccccc2c1C(c1cccc(O)c1)c1c(C(=O)O)[nH]c2ccccc12`, with 14.1% (inactive).
As for `Cc1c2cnn(CC(=O)NCc3ccccn3)c(=O)c2c(C)n1Cc1ccc(Cl)cc1`, the figure is -9% (inactive); as for `CCOc1ccccc1N1CCN(C(=O)c2ccc3[nH]c(C)c(C)c3c2)CC1`, 18.1% (inactive).
Consider `O=C(CSc1nnc(-c2cccs2)n1Cc1ccco1)c1ccc2c(c1)OCO2`, for which the inhibition is -69.6% (inactive).
As for `Cc1nc2ccc(S(=O)(=O)N(C)CC(=O)NC(C)c3ccccc3)cc2s1` (configuration not stated), the figure is 64% (active); as for `CCn1c(COc2c(C)cccc2C)nnc1SCc1nc2ccccc2c(=O)[nH]1`, 29.2% (inactive); as for `CSCCC(NC(=O)c1ccco1)C(=O)OCC(=O)Nc1ncc(Cl)c(C)c1Cl` (configuration not stated), 63.8% (active).
For the compound `O=C(CSc1nnc(-c2cccs2)n1-c1ccccc1)NCc1ccco1`, the inhibition was 14.6% (inactive).
Then `Cc1ccc(N2C(=O)CC(Sc3ncn[nH]3)C2=O)cc1` (configuration not stated), with 105% (active); and `CN(C(=O)CC1C(=O)NCCN1Cc1ccc2ccccc2c1)C1CCOCC1` (configuration not stated), with 9% (inactive).
As for `CCOc1ccc2c(c1)c(=O)c(S(=O)(=O)c1ccc(C)cc1)cn2CC`, the figure is 47.5% (inactive).
Then `COc1cccc(NC(C)=[N+](C)CCNS(=O)(=O)c2ccc(Cl)cc2)c1`, with -9% (inactive).
Turning to `COc1ccc(C2NC(=O)N(C)C(C)=C2[N+](=O)[O-])cc1` (configuration not stated), the inhibition was 14.1% (inactive).
As for `CCCCCCC(=O)Nc1nc(C)c(-c2csc(Nc3cccc(OC)c3)n2)s1`, the figure is 104% (active); as for `CC1CCN(CC(=O)c2c[nH]c3ccccc23)CC1`, 47.6% (inactive).
Then `CCNC(=O)Nc1ccc(S(=O)(=O)Nc2cnc(C)nc2C)cc1`, with 22% (inactive).
As for `Cc1cccc(N2Cc3ccccc3C2=NC(=O)c2ccc(Cl)nc2)c1`, the figure is -3.9% (inactive).
Take `Cc1nn(C(C)C(=O)NCCC2=CCCCC2)c(=O)c2nn(-c3ccccc3)c(C)c12` (configuration not stated): the inhibition was 54.1% (inactive).
As for `CCOC(=O)C1(CCOC)CCN(Cc2cc3ccccc3s2)CC1`, the figure is 3.1% (inactive); as for `O=C(c1ccccc1)c1ccc(C(=O)N2CCN(c3ccccc3)CC2)cc1`, 70.6% (active); as for `CN1C/C(=C/c2cccs2)C(=O)/C(=C\c2cccs2)C1`, 16.1% (inactive).
Then `Cc1n[nH]c(=S)n1/N=C/c1ccc(Br)o1`, with 99.1% (active).
As for `Cc1ccc(-n2c(-c3ccc(Cl)cc3)n[nH]c2=S)cc1`, the figure is -46.5% (inactive); as for `Cc1ccc(Nc2nc(N3CCOCC3)nc(N3CCOCC3)n2)cc1Cl`, 6.9% (inactive); as for `O=C(c1ccc(CS(=O)(=O)c2ccccc2)o1)N1CCN(c2ccccc2)CC1`, 2.1% (inactive).
In the case of `Cc1ccc(S(=O)(=O)Cc2cc(-c3ccc(Cl)cc3)no2)cc1`, the inhibition was 65.8% (active).
Then `CCOC(=O)c1sc(NC(=O)c2ccncc2)nc1C`, with -5.8% (inactive); and `S=C(NCCc1ccccc1)Nc1ccccc1`, with 22.6% (inactive).
Then `Cc1cccc(NC(=O)c2cccc(C(F)(F)F)c2)c1`, with 66.2% (active).
As for `COc1cccc(CNC(=O)C2CCCN(c3ncnc4c3nc3n4CCCCC3)C2)c1` (configuration not stated), the figure is -55.9% (inactive).
Regarding `C=CCn1c(SCC(=O)Nc2nc3ccccc3s2)nnc1-c1ccccc1O`, the inhibition is -17.5% (inactive).
Turning to `COc1ccc(C(=O)C2CCCN(C(=O)c3ccc(OC)o3)C2)c(C)c1` (configuration not stated), the inhibition is -0.6% (inactive).
With `COc1ccc(C(=O)NCCn2nc(C)cc2C)cc1OC1CCN(C(C)=O)CC1`, the inhibition was 19.2% (inactive).
Regarding `O=C(NNS(=O)(=O)c1ccc(F)cc1)C1CCCCC1`, the inhibition is 18.4% (inactive).
Consider `COc1ccc(NS(=O)(=O)c2ccc3oc(SCC(N)=O)nc3c2)cc1`, for which the inhibition was 6.3% (inactive).
